Measurements from PubChem BioAssay AID504332 (National Center for Advancing Translational Sciences (NCATS), 2011).
Among all 350,000 compounds or so, about 31,000 (8.9%) were called active. Roughly 15% stayed inconclusive and do not appear here. This excerpt belongs to a sample that is enriched for actives. Values without a mark were called inactive. Calls come from the whole dose curve; as a rule, active = well fitted inhibition curve with a large enough effect; inconclusive = small, poorly fitted or top-dose-only effect; inactive = no such curve, though single readings can be large or run the other way.

Each compound was assayed against Histone-lysine N-methyltransferase EHMT2 (Homo sapiens) (UniProt Q96KQ7) (assay: qHTS Assay for Inhibitors of Histone Lysine Methyltransferase G9a). Settings: G9a H3K9 monomethylation, AlphaScreen, 2 h; series mostly up to 59 µM; activity, negative = inhibition: at the top concentration.
Procedure, shortened: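 AlphaScreen detection with an anti-monomethyl H3K9 antibody quantified product after a 2 h room-temperature reaction containing 500 nM biotinylated H3K9 peptide, 20 µM SAM and 20 nM enzyme, which had been preincubated 15 min with compound.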
% is set by controls: 0 for no effect and ±100 for the full control effect; potency is the fitted concentration of half-maximal effect.
Note: nearly all actives have a fitted effect of over 75% in size.

Histone-lysine N-methyltransferase EHMT2 (Homo sapiens), sequence (Q96KQ7 913-1193 limits assumed): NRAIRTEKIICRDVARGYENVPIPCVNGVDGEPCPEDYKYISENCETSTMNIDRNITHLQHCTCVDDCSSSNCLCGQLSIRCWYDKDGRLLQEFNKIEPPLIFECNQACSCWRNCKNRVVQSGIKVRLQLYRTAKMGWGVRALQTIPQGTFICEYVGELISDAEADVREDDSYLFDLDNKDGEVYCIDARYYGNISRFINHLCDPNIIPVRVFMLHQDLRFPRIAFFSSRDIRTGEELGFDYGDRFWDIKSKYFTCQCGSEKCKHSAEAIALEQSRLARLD

| Compound | Potency | activity, negative = inhibition |
| --- | --- | --- |
| COc1ccc(NS(=O)(=O)c2ccc3oc(SCC(N)=O)nc3c2)cc1 | – | -10.5% [at 102 µM] |
| COc1ccc(C(=O)c2oc3ccccc3c2NC(=O)COc2cccc(C)c2)cc1 | – | -4.56% |
| COc1ccc(N=Cc2c(O)[nH]c3ccccc23)cc1OC | 50.1 µM (active) | – |
| O=[N+]([O-])c1ccc(N2CCN(S(=O)(=O)c3ccc4ccccc4c3)CC2)cc1NCc1ccco1 | – | -41.4% |
| CCOC(=O)c1c(C)[nH]c2c1-c1ccccc1C(=O)C2=O | – | -9.77% |
| CC(C)(C)OC(=O)Nc1ccc([C@@H](NC(=O)OC(C)(C)C)C(=O)OC(C)(C)C)cc1 | – | 9.51% [at 0.501 µM] |
| O=C(CN1C(=O)NC2(CCOc3ccccc32)C1=O)NCc1ccc(F)cc1 (stereo unspecified) | – | 28.5% [at 12.7 µM] |
| CCOC(=O)c1c(SCC(=O)Nc2cccc(C)c2C)nc(=O)[nH]c1C | – | 4.2% |
| Cc1sc(NC(=O)C2=COCCO2)c(C#N)c1C | 11.2 µM (active) | – |
| Cc1cccc(NC(=O)c2cc3c(C)nn(-c4ccccc4)c3s2)c1 | – | -1.38% |
| Cc1cccc(C(=O)NCc2nnc(SC(C)C(=O)Nc3nnc(C)s3)n2C)c1 (stereo unspecified) | – | -30.1% [at 102 µM] |
| COC(=O)CN1C(=O)CSc2ccc(S(=O)(=O)Nc3cc(C)ccc3C)cc21 | – | -6.35% |
| Cc1ccc2c(CN3CCN(S(=O)(=O)c4ccccc4C(F)(F)F)CC3)cc(=O)oc2c1 | – | -13.1% [at 12.7 µM] |
| O=C(CSc1nc(=O)[nH]c2c1CCCC2)Nc1cc(C(F)(F)F)ccc1Cl | – | 10.2% |
| CCCCCn1c(SCCC(C)C)nc2c1c(=O)[nH]c(=O)n2C | 10 µM (active) | – |
| CC(=O)N1CCN(c2ccc(NCc3ccc(C(C)C)cc3)cc2)CC1 | 14.1 µM (active) | – |
| Cc1ccc(C)c(S(=O)(=O)N2CCN(CC(=O)Nc3ccc([N+](=O)[O-])cc3)CC2)c1 | – | -2.86% |
| N#C/C(=C\c1cccc(F)c1)c1nc(-c2cc3c(ccc4ccccc43)oc2=O)cs1 | – | 6.36% |
| Cc1cc(C)cc(-c2nnc(SCC(=O)NC3CC3)o2)c1 | – | 18.2% [at 2.33 µM] |
| COc1ccc(-c2cn3ccc(C)cc3n2)cc1 | – | -10% [at 102 µM] |
| O=S(=O)(Nc1cccc(-c2ccc(N3CCOCC3)nn2)c1)c1ccc(Cl)c(Cl)c1 | – | -30.6% [at 102 µM] |
| CC1(C)CC(=O)C=C(c2ccc(Cl)c(C(F)(F)F)c2)C1 | – | -9.47% [at 0.501 µM] |
| COc1ccc(NC(=O)C2CCN(S(=O)(=O)c3ccc4[nH]c(=O)oc4c3)CC2)c(OC)c1 | – | -3.14% [at 102 µM] |
| CN(C)CCOC(=O)C(c1ccccc1)C1(O)CCCC1 (stereo unspecified) | – | 4.21% [at 2.33 µM] |

| Compound | Potency | activity, negative = inhibition |
| --- | --- | --- |
| COCCn1c(CCC(=O)Nc2cc(C)ccc2C)nc2cccnc21 | – | 22.5% |
| CCc1nc(C)cn1S(=O)(=O)c1cc([N+](=O)[O-])ccc1Cl | – | -42.6% [at 102 µM] |
| O=C(Nc1ccc(F)cc1)N1CCCC(c2nc3c(nnn3Cc3ccccc3Cl)c(=O)[nH]2)C1 (stereo unspecified) | – | 0.052% [at 102 µM] |
| CCc1cccc(NC(=O)CCCN2C(=O)C(c3ccccc3)Oc3cccnc32)c1 (stereo unspecified) | – | 26% [at 0.0925 µM] |
| CC(NC(=O)c1ccc(N2CCNCC2)c([N+](=O)[O-])c1)C12CC3CC(CC(C3)C1)C2 (stereo unspecified) | – | -0.814% |
| CCOC(=O)c1ccc(NC(=O)CCn2cnnn2)cc1 | – | -3.16% |
| O=C(CCCn1c(=O)c2cccn2c2cccnc21)NCc1ccc(F)cc1 | – | 5.33% |
| CCOC(=O)c1cnc2ccc(F)cc2c1Nc1ccc2c(c1)OCCO2 | – | -40.5% |
| Cc1cccc(OCCCC(=O)Nc2sc3c(c2C(N)=O)CCC(C)C3)c1 (stereo unspecified) | – | -6.2% |
| Cc1cc(C(F)F)nn1CC(=O)NC1CCCCCC1 | 79.4 µM (active) | – |
| COc1ccc(-c2onc(C)c2C)cc1S(=O)(=O)NCC1CCN(Cc2cccc(F)c2)CC1 | – | 1.76% |
| COc1ccc(NC(=O)C2=CC(c3ccc(OC)c(OC)c3)=NS(=O)(=O)N2C)cc1 | – | -137% [at 102 µM] |
| CCCCn1nc(C(=O)Nc2cccc(C(=O)NC3CC3)c2)c2ccccc2c1=O | – | 5.39% [at 2.33 µM] |
| Cn1c(=O)[nH]c(=O)c2c1nc(NCCc1ccccc1)n2Cc1ccc(F)cc1 | – | 7.33% |
| CC1CCCCN1S(=O)(=O)c1ccc(F)c(C(=O)Nc2ccccc2C(F)(F)F)c1 (stereo unspecified) | – | 11.3% |
| CCNC(=O)c1cccc(NC(=O)C2CC(=O)N(CCc3ccccc3)C2)c1 (stereo unspecified) | – | 8.14% [at 0.501 µM] |
| CC(C)n1ncc2c(C(=O)Nc3ccc(CC#N)cc3)cc(C3CC3)nc21 | – | 10% [at 2.33 µM] |
| NS(=O)(=O)c1ccc(CCNC(=O)COC(=O)COc2cccc(C(F)(F)F)c2)cc1 | – | -4.95% [at 12.7 µM] |
| Cc1cn(C)c(CC(=O)NCc2ccccc2)c1C(=O)O | – | 0.148% |
| CC1CCN(C(=O)c2cccc(S(=O)(=O)N3CCCc4ccccc43)c2)CC1 | – | 10.4% [at 2.33 µM] |
| COC(=O)c1sccc1S(=O)(=O)N(CC(=O)Nc1ccc(C)c(F)c1)c1ccc(C)c(C)c1 | – | 17% |
| Cc1ccc2c(c1)N(C(=O)CCC(=O)NCc1ccccc1F)CC(C)O2 (stereo unspecified) | – | -28.8% |
| O=C1Nc2ccc(Br)cc2/C1=N/N=C/C1=C(N2CCOCC2)C(=C\c2ccccc2)/CC1 | 12.6 µM (active) | – |
| Cc1c(C(=O)Nc2cccc(Cl)c2)oc2ccc(S(=O)(=O)N3CCOCC3)cc12 | – | 9.55% |

| Compound | Potency | activity, negative = inhibition |
| --- | --- | --- |
| CN(C(=O)COC(=O)c1nc(Cl)ccc1Cl)C1CCS(=O)(=O)C1 (stereo unspecified) | – | 11.5% [at 102 µM] |
| COc1ccc2c(c1OC)C(=O)OC2c1c(O)nc(SC)n(-c2ccccc2)c1=O (stereo unspecified) | – | 4.51% [at 12.7 µM] |
| Cc1ccc(S(=O)(=O)NCCC(=O)OCC(=O)N(C)c2ccccc2)cc1 | – | -8.16% [at 102 µM] |
| COc1ccc(S(=O)(=O)Nc2cc(C)on2)cc1NC(C)=O | – | 2.19% [at 12.7 µM] |
| CC(C)Cn1c(=O)c2ccccc2n2c(CCC(=O)N3CCN(c4cccc(Cl)c4)CC3)nnc12 | – | 7.95% |
| O=C(N/N=C/C=C/c1ccco1)c1cccs1 | 12.6 µM (active) | – |
| CCc1ccc(C(CNc2nc(C(F)(F)F)nc3ccccc23)N(C)C)cc1 (stereo unspecified) | – | 4.66% [at 102 µM] |
| CCc1ccccc1NC(=O)N1CCN(C(=O)c2nsc3ccccc23)CC1 | – | 12.5% |
| CC(=O)N(Cc1cc(=O)[nH]c2ccccc12)c1ccc(C)cc1C | 31.6 µM (active) | – |
| CN(C)S(=O)(=O)c1cc(NC(=O)CN2C(=O)NC3(CCCc4ccccc43)C2=O)ccc1Cl (stereo unspecified) | – | -7.78% |
| COc1ccc(NS(=O)(=O)c2cc(NC(=O)COc3ccccc3F)ccc2OC)cc1 | – | 30.6% [at 12.7 µM] |
| CCNC(=S)NNC(=O)c1ccc2ncccc2c1 | – | -36.9% [at 102 µM] |
| CC(=O)c1ccc(S(=O)(=O)NC2CC(=O)N(c3ccc4c(c3)OCCO4)C2)cc1 (stereo unspecified) | – | 1.6% [at 102 µM] |
| Cc1ccc2c(=O)c(C(=O)c3ccc(Cl)cc3)cn(CC(=O)NC3CCCCC3)c2n1 | – | 1.24% |
| Cc1ccc(CNC(=O)CSc2c(C)cnc3c2c(=O)n(C)c(=O)n3C)cc1 | – | -1.97% |
| COc1ccc(-c2nc(CS(=O)CC(=O)N3CCc4ccccc4C3)c(C)o2)cc1 (stereo unspecified) | 28.2 µM (active) | – |
| O=C(COc1coc(CN2CCN(c3ccccc3)CC2)cc1=O)Nc1ccccc1F | – | -28.5% [at 102 µM] |
| Cc1oc2cc(Br)c(O)c(Br)c2c1C(=O)c1ccccc1 | 44.7 µM (active) | – |
| COc1cc(C=O)c(Br)cc1OCC(=O)NCc1ccccc1 | – | -3.38% [at 102 µM] |
| Cc1cc(NS(=O)(=O)c2ccc3oc(=O)c4ncn(C)c4c3c2)ccc1Br | – | 10.1% |
| Cc1ccc(CN2CCN(c3ncccn3)CC2)c(C)c1 | 10 µM (active) | – |
| COc1ccc(CCNC(=O)CCC(=O)NC2CCCCC2)cc1OC | – | 31% [at 102 µM] |
| CC1=C(C(N)=O)C(c2ccc3c(c2)OCO3)n2nc(-c3cccc(C)c3)nc2N1 (stereo unspecified) | 0.355 µM (active) | – |
| CCC(Sc1nc2n[nH]c(C)c2c(=N)n1-c1ccccc1Cl)C(=O)N(CC)CC (stereo unspecified) | – | 20.7% |

| Compound | Potency | activity, negative = inhibition |
| --- | --- | --- |
| CNC(=O)NC(=O)CSc1nnc(-c2ccc(F)cc2)n1CC1CCCO1 (stereo unspecified) | – | -5.04% [at 102 µM] |
| CC1CN(C(=S)SCC(=O)c2ccccc2)CC(C)O1 (stereo unspecified) | 1.78 µM (active) | – |
| Cc1nc2cc(NC(=O)Nc3cccc(F)c3)ccc2n1C | – | 23.6% [at 12.7 µM] |
| O=C(Nc1nc(-c2ccco2)c(-c2ccco2)s1)c1ccco1 | – | 16.3% [at 2.33 µM] |
| CC1CCCN(S(=O)(=O)c2ccc3[nH]c(=O)cc(C(=O)NCCc4ccc(Cl)cc4)c3c2)C1 (stereo unspecified) | – | -0.97% |
| CCN(CC)C(=O)c1sc(NC(=O)c2ccco2)c(C#N)c1C | – | -19.4% |
| CC(CNC(=O)c1ccc(N)cc1)NC(=O)c1ccc(N)cc1 (stereo unspecified) | – | -4.15% [at 102 µM] |
| COc1ccc(Cc2nnc(SCC(=O)Nc3ccc(C)c(Cl)c3)[nH]c2=O)cc1 | – | -0.286% [at 102 µM] |
| O=C(CN1CCOCC1)Nc1ccccc1 | – | 41.4% [at 12.7 µM] |
| CCc1noc(C)c1C(=O)N1CCN(S(=O)(=O)c2cccc(C(F)(F)F)c2)CC1 | – | 9.9% [at 12.7 µM] |
| CCOC(=O)c1c(NC(=S)NC)sc2c1CCCC2 | 11.2 µM (active) | – |
| COc1ccccc1NC(=S)N1CCN(C(c2ccccc2)c2ccccc2)CC1 | 28.2 µM (active) | – |
| O=S(=O)(c1ccc2nc(NCc3ccccc3Cl)ccc2c1)N1CCCCC1 | 7.94 µM (active) | – |
| CCc1ccc(NC(=O)CSc2nc3c([nH]c4ccccc43)c(=O)n2-c2cccc(OC)c2)cc1 | – | -2.08% |
| O=C(c1cc(-c2ccco2)nc2ccccc12)N(Cc1nnc(-c2ccc(Cl)cc2)o1)C1CC1 | 5.01 µM (active) | – |
| Cc1ccc(O)c(NC(=O)c2cc(-c3ccc(F)cc3)no2)c1 | 8.91 µM (active) | – |
| COc1ccc(NS(=O)(=O)c2ccc(NC(=S)NC(=O)CC(C)C)cc2)cc1 | – | -29.8% [at 12.7 µM] |
| Cc1cc(C)c(C)c(S(=O)(=O)N2CCN(C(=O)c3ccc4c(=O)n5c(nc4c3)CCC5)CC2)c1C | – | -30.4% [at 0.501 µM] |
| Cc1nc2ccn(Cc3cccnc3)c(=O)c2cc1C(=O)N1CCN(c2ccccc2F)CC1 | – | 7.35% |
| O=C1N[C@@H](Cc2ccccc2)C(=O)N2[C@H]1C[C@]1(Br)c3ccccc3N(S(=O)(=O)c3ccccc3)[C@H]21 | – | 7.4% [at 2.33 µM] |
| Cc1cc(F)ccc1S(=O)(=O)Nc1ccc(C(=O)N(C)Cc2ccco2)cc1 | – | 23.8% [at 2.33 µM] |
| Cc1cc(C)n2nc(C(=O)N3CCN(Cc4ccc5c(c4)OCO5)CC3)nc2n1 | – | -7.72% [at 102 µM] |
| O=C(NCCC1CCCCN1S(=O)(=O)c1ccc(Cl)cc1)C(=O)NCc1ccco1 (stereo unspecified) | – | -5.87% [at 0.501 µM] |
| CC(NC(=S)NC1CCCCC1)C(c1ccccc1)N1CCOCC1 (stereo unspecified) | – | 2.9% [at 102 µM] |
